# Experimental data taken from PubChem BioAssay (Tox21).
# Values joined by “and” are separate entries in the source; they are usually repeats but may differ in a detail not shown here. Identical values can stand only once. Inconclusive results are not listed. Entries that show only a call come without a potency. Unmarked numbers belong to inactive results. Active and inactive are the calls of the source. Unless noted, calls come from the whole dose curve; as a rule, active = well fitted curve in the direction sought with a large enough effect in the repeat runs; inconclusive = weak or mixed curves; inactive = no such curve, though single readings can be large; an effect the other way counts as inactive or inconclusive.
# Legend:
# [1] = qHTS assay for small molecule disruptors of the mitochondrial membrane potential - cell viability (AID 720634; calls by dose curve; note: nearly all actives have a fitted effect of over 20% in size; note: potency is the fitted concentration of half-maximal effect)
# Outline: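 Cytotoxicity was quantified from ATP content by CellTiter-Glo luminescence in the same wells as the MMP dye read-out. HepG2 (2,000 cells/well) were plated overnight and exposed to compounds for 1 hr at 37 C.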
# [2] = target: Glucocorticoid receptor (Homo sapiens) (UniProt P04150); assay: qHTS assay to identify small molecule antagonists of the glucocorticoid receptor (GR) signaling pathway (AID 720692; active = well fitted inhibition curve with a large enough effect in the signal ratio in the repeat runs, not every such curve was filed as active; the % refers to the signal ratio; note: potency is the fitted concentration of half-maximal effect)
# Glucocorticoid receptor (Homo sapiens), sequence (P04150 whole entry, looked up): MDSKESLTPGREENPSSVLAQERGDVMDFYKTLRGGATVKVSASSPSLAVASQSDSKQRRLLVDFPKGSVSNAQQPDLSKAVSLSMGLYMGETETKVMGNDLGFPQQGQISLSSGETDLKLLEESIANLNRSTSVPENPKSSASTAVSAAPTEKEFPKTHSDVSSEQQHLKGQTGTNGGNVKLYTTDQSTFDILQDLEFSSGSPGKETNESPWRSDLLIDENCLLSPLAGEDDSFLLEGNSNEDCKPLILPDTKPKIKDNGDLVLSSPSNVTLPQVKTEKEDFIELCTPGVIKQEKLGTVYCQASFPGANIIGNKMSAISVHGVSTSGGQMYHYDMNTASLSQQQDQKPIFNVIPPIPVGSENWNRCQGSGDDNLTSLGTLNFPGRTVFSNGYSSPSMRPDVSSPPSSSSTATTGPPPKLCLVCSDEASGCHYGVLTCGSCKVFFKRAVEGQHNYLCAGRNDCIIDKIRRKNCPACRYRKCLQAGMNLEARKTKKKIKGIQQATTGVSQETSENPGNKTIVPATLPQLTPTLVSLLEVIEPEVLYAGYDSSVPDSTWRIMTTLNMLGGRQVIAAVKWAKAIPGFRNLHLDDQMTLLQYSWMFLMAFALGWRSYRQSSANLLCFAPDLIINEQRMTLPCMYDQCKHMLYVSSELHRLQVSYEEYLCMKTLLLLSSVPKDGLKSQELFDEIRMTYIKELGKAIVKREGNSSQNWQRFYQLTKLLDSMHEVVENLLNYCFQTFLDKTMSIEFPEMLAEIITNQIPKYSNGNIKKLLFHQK
# Outline: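 Inhibition of dexamethasone-driven (5 nM final) beta-lactamase expression was measured in GRE-reporter HeLa cells over 18 h at 37C. Fluorescence was read after 2 h with the B/G FRET substrate at room temperature.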
# [3] = system: thyroid hormone receptor (rat, GH3 cells); assay: qHTS assay to identify small molecule agonists of the thyroid receptor (TR) signaling pathway (AID 743066; calls by dose curve)
# [4] = qHTS assay to identify small molecule antagonists of the estrogen receptor alpha (ER-alpha) signaling pathway - cell viability counter screen (AID 743074; calls by dose curve;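 note: HEK293 cells carrying ER-alpha-UAS-bla reporter stimulated with 17beta-estradiol; nearly all actives have a fitted effect of over 45% in size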; note: potency is the fitted concentration of half-maximal effect)
# [5] = qHTS assay to identify small molecule antagonists of the estrogen receptor alpha (ER-alpha) signaling pathway using the BG1 cell line (AID 743080; calls by dose curve;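 note: BG1 cells stimulated with 17beta-estradiol alongside compound; nearly all actives have a fitted effect of over 25% in size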; note: potency is the fitted concentration of half-maximal effect)
# Outline: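 BG1Luc4E2, endogenous ER-alpha, 4xERE-luc; 5 d charcoal-stripped FBS, phenol red free; 24 h plating; cpd + 17beta-estradiol 21.5 h, 37 C/5% CO2; CellTiter-Fluor viability 30 min, then ONE-Glo luciferase 30 min RT.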
# [6] = target: Peroxisome proliferator-activated receptor delta (Homo sapiens) (UniProt Q03181); assay: qHTS assay to identify small molecule agonists of the peroxisome proliferator-activated receptor delta (PPARd) signaling pathway (AID 743212; calls by dose curve)
# Peroxisome proliferator-activated receptor delta (Homo sapiens), sequence (Q03181 whole entry, looked up): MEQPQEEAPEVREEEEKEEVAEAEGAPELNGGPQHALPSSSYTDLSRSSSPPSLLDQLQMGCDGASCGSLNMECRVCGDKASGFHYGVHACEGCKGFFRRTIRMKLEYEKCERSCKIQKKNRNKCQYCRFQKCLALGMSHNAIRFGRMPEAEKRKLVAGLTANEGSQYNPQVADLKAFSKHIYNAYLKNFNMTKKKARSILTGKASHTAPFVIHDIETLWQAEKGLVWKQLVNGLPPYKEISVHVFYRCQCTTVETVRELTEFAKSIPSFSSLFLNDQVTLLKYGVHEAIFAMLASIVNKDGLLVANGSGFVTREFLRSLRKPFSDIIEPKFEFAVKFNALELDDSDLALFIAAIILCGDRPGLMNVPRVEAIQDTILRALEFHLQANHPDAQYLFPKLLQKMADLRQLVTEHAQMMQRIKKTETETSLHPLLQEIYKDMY
# Outline: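 Cells expressing a UAS-driven beta-lactamase reporter (PPARd-bla HEK293H) were given test compounds after a 5 h settle and kept at 37 C. Reporter activity was then measured as FRET fluorescence using LiveBLAzer B/G substrate.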
# [7] = qHTS assay to identify small molecule antagonists of the peroxisome proliferator-activated receptor delta (PPARd) signaling pathway - cell viability counter screen (AID 743213); note: nearly all actives have a fitted effect of over 50% in size; note: potency is the fitted concentration of half-maximal effect
# Outline: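 Luminescence from CellTiter-Glo, added after the bla read and incubated 30 min at room temperature, gives viability of HEK293H PPARd-bla cells exposed to compounds for 17 h at 37 C with 300 nM L165041.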
# [8] = qHTS assay to identify small molecule agonists of the farnesoid-X-receptor (FXR) signaling pathway - cell viability counter screen (AID 743218); note: nearly all actives have a fitted effect of over 45% in size; note: potency is the fitted concentration of half-maximal effect
# Outline: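 Viability counter screen in the same wells: CellTiter-Glo luminescence, 30 min room-temperature incubation, measured after the beta-lactamase read. Cells were GeneBLAzer FXR-UAS-bla HEK 293T, compound-treated 16 h at 37C.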
# [9] = qHTS assay to identify small molecule antagonists of the vitamin D receptor (VDR) signaling pathway - cell viability counter screen (AID 743225); note: nearly all actives have a fitted effect of over 50% in size; note: potency is the fitted concentration of half-maximal effect
# Outline: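 Cytotoxicity toward the VDR-bla HEK 293T line was scored by ATP-based CellTiter-Glo luminescence, read in the wells already used for the beta-lactamase readout after 16 h compound treatment under 3 nM 1-alpha,25-dihydroxyvitamin D3 stimulation.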
# [10] = qHTS assay to identify small molecule antagonists of the retinoid-related orphan receptor gamma (ROR-gamma) signaling pathway - cell viability counter screen (AID 1159520); note: nearly all actives have a fitted effect of over 50% in size; note: potency is the fitted concentration of half-maximal effect
# Outline: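 Tet-on ROR gamma CHO cells (1,000/well) were plated 4 hr, given compounds in DMSO for 2 hr at 37 C, then induced with 1 uM final doxycycline for 16 hr. Viability was read as ATP by CellTiter-Glo luminescence after 30 min.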
# [11] = qHTS assay to identify small molecule agonists of the retinoic acid receptor (RAR) signaling pathway (AID 1159553)
# Outline: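 Luminescence was measured 30 min after luciferase reagent addition at room temperature. Before that, C3RL4 reporter cells (1,000 per well, plated overnight) were treated with compound for 6 hr at 37 C and 5% CO2.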
# [12] = qHTS assay to identify small molecule phospholipidosis (PLD) inducers (AID 1259344; active = well fitted curve in the direction sought with a large enough effect; an effect the other way counts as inactive or inconclusive; note: potency is the fitted concentration of half-maximal effect)
# Outline: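 Cells (HepG2, 900 per well) attach for 4 h, receive LipidTOX Red and compound together, incubate 24 h at 37 C, are fixed 30 min with paraformaldehyde/Hoechst, then imaged at one site per well.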
# [13] = qHTS assay to identify small molecule agonists of the hypoxia (HIF-1) signaling pathway (AID 1224846; active = well fitted activation curve with a large enough effect in the signal ratio in the repeat runs, not every such curve was filed as active; the % refers to the signal ratio)
# Outline: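 Compounds added to ME-180 cells carrying hypoxia-response-element beta-lactamase reporter (0.5% dialyzed FBS, 5 h preplating), 17 h at 37C; agonist activity detected by CCF4-AM B/G FRET read-out.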
# [14] = qHTS assay for small molecule agonists of the p53 signaling pathway - cell viability (AID 651633; calls by dose curve;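 note: p53RE-bla HCT reporter cells with a stable beta-lactamase p53 reporter; series mostly up to about 83 µM; nearly all actives have a fitted effect of over 30% in size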)
# Outline: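 p53RE-bla cells, seeded at 4,000 per well and rested 5 h at 37 C/5% CO2, received compounds in DMSO for 16 h at 37 C. CellTiter-Glo was then added, and luminescence was read after 30 min at room temperature to gauge cytotoxicity.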
# [15] = target: Glucocorticoid receptor (Homo sapiens) (UniProt P04150); assay: qHTS assay to identify small molecule agonists of the glucocorticoid receptor (GR) signaling pathway (AID 720691; active = well fitted activation curve with a large enough effect in the signal ratio in the repeat runs, not every such curve was filed as active; the % refers to the signal ratio)
# Outline: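 Agonist-mode qHTS in HeLa cells stably expressing a glucocorticoid-response-element beta-lactamase reporter. Fluorescence intensity read with FRET substrate (2 h, room temperature) after 18 h compound treatment at 37 C.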
# [16] = qHTS assay to identify small molecule agonists of the vitamin D receptor (VDR) signaling pathway - cell viability counter screen (AID 743224); note: nearly all actives have a fitted effect of over 50% in size; note: potency is the fitted concentration of half-maximal effect
# Outline: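 Counter screen run in the same wells as the VDR-bla reporter assay: CellTiter-Glo luminescence, 30 min at room temperature, after 16 h compound treatment at 37C of cells pre-plated for 4 h.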
# [17] = qHTS assay for identifying genotoxic compounds that show differential cytotoxicity against isogenic chicken DT40 cell lines with known DNA damage response pathways - wild type cell line (AID 743012); note: nearly all actives have a fitted effect of over 60% in size; note: potency is the fitted concentration of half-maximal effect
# Outline: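 Viability by ATP luminescence (CellTiter-Glo, 30 min RT) after 40 h compound treatment at 37 C/5% CO2, using 300 parental DNA repair-proficient DT40 cells per well.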
# [18] = qHTS assay to identify small molecule agonists of the peroxisome proliferator-activated receptor delta (PPARd) signaling pathway - cell viability counter screen (AID 743211); note: nearly all actives have a fitted effect of over 55% in size; note: potency is the fitted concentration of half-maximal effect
# Outline: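 Multiplexed format: after the 2 h room-temperature LiveBLAzer B/G FRET step, CellTiter-Glo was added to the same wells. Luminescence after 30 min gave cell viability; compound exposure was 17 h at 37C.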
# [19] = qHTS assay for small molecule agonists of the antioxidant response element (ARE) signaling pathway - cell viability counter screen (AID 743203; calls by dose curve; note: nearly all actives have a fitted effect of over 55% in size; note: potency is the fitted concentration of half-maximal effect)
# Outline: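 Viability counter screen: CellTiter-Glo luminescence, read after 30 min at room temperature, in ARE-bla HepG2 wells. Compound exposure lasted 16 h at 37C/5% CO2, following a 5 h pre-incubation of the cells after plating.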
# [20] = qHTS assay to identify small molecule antagonists of the thyroid receptor (TR) signaling pathway - cell viability counter screen (AID 743064); note: nearly all actives have a fitted effect of over 50% in size; note: potency is the fitted concentration of half-maximal effect
# Outline: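 Same-well viability check: GH3.TRE-Luc cells stimulated with 1 nM T3 alongside test compound for 23.5 h, followed by CellTiter-Fluor fluorescence.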
smiles,measurement,setting,value
O=C1C(I)=CC(=C(c2cc(I)c(O)c(I)c2)c2ccccc2C(=O)O)C=C1I,Potency,[1],inactive
same,Potency,[2],16.9 µM (active) and 8.49 µM (active)
same,Potency,[3],inactive
same,Potency,[4],inactive
same,Potency,[5],inactive
same,outcome,[6],inactive
same,Potency,[7],inactive
same,Potency,[8],inactive
same,Potency,[9],inactive
same,Potency,[10],inactive
same,outcome,[11],inactive
same,Potency,[12],inactive
ClC(Cl)=C(c1ccc(Cl)cc1)c1ccccc1Cl,Potency,[10],inactive
same,outcome,[13],inactive
O=C(Nc1ccccc1-c1ccc(Cl)cc1)c1cccnc1Cl,Potency,[14],inactive
same,Potency,[15],inactive
same,Potency,[3],inactive
same,Potency,[5],inactive
same,outcome,[11],inactive
same,Potency,[12],inactive
CO/C=C(/C(=O)OC)c1ccccc1Oc1cc(Oc2ccccc2C#N)ncn1,Potency,[15],inactive
same,Potency,[3],inactive
same,Potency,[4],16.5 µM (active)
same,Potency,[16],5.22 µM (active)
same,outcome,[11],inactive
N#Cc1cc([N+](=O)[O-])ccc1N,Potency,[10],inactive
same,outcome,[13],inactive
ClC1=C(Cl)[C@]2(Cl)[C@@H]3[C@@H](Cl)[C@H]4O[C@H]4[C@@H]3C1(Cl)C2(Cl)Cl,Potency,[14],inactive
same,Potency,[1],inactive
same,Potency,[17],61.1 µM (active)
same,Potency,[4],inactive
same,Potency,[5],inactive
same,Potency,[18],54.9 µM (active)
same,outcome,[6],inactive
same,Potency,[7],inactive
same,outcome,[13],inactive
Cc1ccc2nc3sc(=O)sc3nc2c1,"activity, negative = cytotoxicity",[10],-10.1% [at 19 µM]
Nc1ccc([N+](=O)[O-])cc1,Potency,[15],inactive
same,Potency,[17],13.7 µM (active)
same,Potency,[3],inactive
same,Potency,[12],inactive
O=[N+]([O-])c1c(Cl)c(Cl)cc(Cl)c1Cl,Potency,[14],inactive
same,Potency,[3],inactive
same,Potency,[5],inactive
same,Potency,[19],inactive
same,Potency,[18],inactive
same,Potency,[16],inactive
same,Potency,[10],inactive
same,outcome,[11],inactive
same,outcome,[13],inactive
same,Potency,[12],inactive
COc1ccc(C(c2ccc(OC)cc2)C(Cl)(Cl)Cl)cc1,Potency,[15],inactive
same,Potency,[2],34.5 µM (active)
same,Potency,[17],19.2 µM (active)
same,Potency,[20],36.2 µM (active)
same,Potency,[5],inactive
same,outcome,[11],inactive
same,Potency,[12],31.6 µM (active)
CCN(CC)C(=O)Cl,outcome,[13],inactive
Cc1cc(C(C)(C)c2ccc(O)c(C)c2)ccc1O,Potency,[14],inactive
same,Potency,[2],13.1 µM (active)
same,Potency,[17],inactive
same,Potency,[20],inactive
same,Potency,[3],inactive
same,Potency,[4],inactive
same,Potency,[19],46.2 µM (active)
same,outcome,[6],inactive
same,Potency,[16],33 µM (active)
Cc1ccc(N(SC(F)(Cl)Cl)S(=O)(=O)N(C)C)cc1,Potency,[17],0.122 µM (active)
same,Potency,[19],7.7 µM (active)
same,Potency,[18],19.5 µM (active)
same,Potency,[7],13.8 µM (active)
same,Potency,[8],13.8 µM (active)
same,Potency,[16],7.76 µM (active)
same,Potency,[10],6.11 µM (active)
CC1COC(Cn2cncn2)(c2ccc(Oc3ccc(Cl)cc3)cc2Cl)O1 (stereo not drawn),Potency,[14],inactive
same,Potency,[1],2.43 µM (active)
same,Potency,[2],43.6 µM (active)
same,Potency,[17],1.37 µM (active)
same,Potency,[20],48.6 µM (active)
same,Potency,[5],13.7 µM (active)
same,Potency,[19],54.5 µM (active)
same,Potency,[18],49 µM (active)
same,outcome,[6],inactive
same,Potency,[8],49 µM (active)
same,Potency,[16],54.9 µM (active)
same,Potency,[9],49 µM (active)
same,outcome,[11],inactive
